# Shn3 inh set2 = Schnurri-3 reporter inhibition in Clone20 osteoblasts | Clone20 osteoblast Shn3 3'UTR firefly luciferase, 24 h | 360,000 tested, 0.52% active | inhibition, % at 12.5 µM;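 active = mean inhibition of at least 75% with every replicate also reaching 75%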;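 also: 0% = median of neutral control wells and 100% = pilot-screen positive control compound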
# KKLEB tox = counter-screen for CF NF-kB inhibitors: cytotoxicity; KKLEB CF airway cells viability, ATPlite luminescence, overnight; hits give low values; cells stimulated with P. aeruginosa culture filtrate; activity change (cytotoxicity), % at 5 µM; 360,000 tested, 0.36% active; AID 602141;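 active = corrected activity change at or below -50% at 5 µM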
# CF NFkB inh = cystic fibrosis NF-kB activation inhibition; inhibition, % at 5 µM; 360,000 tested, 0.86% active; AID 588850; KKLEB NF-kB-GFP reporter, PAF-induced, GFP fluorescence overnight;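 active = at least 50% inhibition at 5 µM, scaled per plate between neutral and stimulator controls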;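 also: PAF is a Pseudomonas aeruginosa culture filtrate used as stimulus; plate controls were PAF-stimulated DMSO wells for no effect and unstimulated DMSO wells for full effect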
# HIF-2a inh = inhibitors of HIF-2a | 786-0 RCC cells HIF-2a reporter, luciferase luminescence, overnight | 360,000 tested, 0.72% active | inhibition, % at 18.8 µM;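 active = inhibition of the luminescence signal of 40% or more relative to plate controls, in a single-dose primary screen at 18.75 µM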
# MITF TRPM1 inh = MITF TRPM1 promoter inhibition in SK-MEL-5 cells; 330,000 tested, 0.83% active; SK-MEL-5 TRPM1 promoter luciferase, 24 h; inhibition, % at 12.5 µM;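 active = mean inhibition across replicates of 60% or more, whatever share of single replicates reaches that level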
# Peg3 prom inh = reduces Peg3 promoter-driven luciferase expression in HeLa | HeLa PEG-Prom luciferase reporter, luminescence, overnight | inhibition, % at 20 µM | AID 588405 | 360,000 tested, 1.7% active;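 active = inhibition of at least 50% at 20 µM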
# CF NFkB conf = confirmation of cystic fibrosis induced NF-kB inhibitors; inhibition, % at 5 µM; KKLEB CF airway cells, PAF-induced NF-kB-GFP fluorescence, overnight; 1,300 tested, 64% active; shares compounds with CF NFkB inh; in the data active = inhibition above about 40%;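 also: stimulus PAF is a Pseudomonas aeruginosa filtrate and not platelet activating factor; plate controls were DMSO wells with stimulus for no effect and unstimulated DMSO wells for full effect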
# An asterisk follows results filed as active; nt = no result given. Most compounds without a hit are left out; they make up all but 2.7% or so of the library.
SMILES,Shn3 inh set2,KKLEB tox,CF NFkB inh,HIF-2a inh,MITF TRPM1 inh,Peg3 prom inh,CF NFkB conf
Nc1ncc(-c2ccccc2)c(-c2ccc(O)cc2O)n1,-9.5,-12.3,51.2*,12.1,13.7,43.4,68.7*
COc1ccc(-c2csc3ncnc(NCCO)c23)cc1,18.1,-4.9,76.7*,35.9,0.1,13.1,86.2*
CC(C)C[C@H](CO)Nc1nc(Nc2cccc(Cl)c2)c2ncn(C(C)C)c2n1,28.3,-24.1,61.0*,-12.8,nt,36.7,76.2*
CC(C)Nc1ncnc2ccc(Br)cc12,78.1,-6.7,70.3*,27.8,9.2,26.0,84.7*
CCC[n+]1c(C)sc2c3c(ccc21)CCCC3,92.1*,-23.0,58.5*,5.8,67.4*,31.6,20.0
CN(C)C(CNC(=O)C1CCN(S(=O)(=O)c2ccccc2)CC1)c1ccccc1 (centres undefined),-7.3,29.8,71.2*,-7.2,-0.2,-3.9,0.0
C[C@@H]1CN([C@H](C)CO)C(=O)c2cc(NC(=O)Nc3ccc(C(F)(F)F)cc3)ccc2O[C@H]1CN(C)S(=O)(=O)c1ccccc1,7.7,14.2,56.9*,21.5,9.5,12.2,56.8*
CCCCCCCCCCCC(=O)c1c(O)cccc1O,2.4,-11.7,71.4*,8.1,3.1,25.6,41.5*
COc1cccc(CNC(=O)CCCC(=O)NC(C)CCc2ccccc2)c1 (centres undefined),49.1,7.0,12.0,6.6,9.2,35.8,nt
O=[N+]([O-])c1ccc(NC(=S)NCCc2ccc(F)cc2)cc1,49.4,-48.0,50.5*,-84.1,6.0,25.7,66.5*
CSc1cc(-c2ccco2)oc1C(=O)c1ccco1,nt,-6.4,6.6,14.8,5.3,17.3,nt
Cc1cc(C)c(C)c(S(=O)(=O)N2CCC(C(=O)N3CC(C)CC(C)C3)CC2)c1C (centres undefined),6.9,0.4,-15.3,2.1,-8.1,8.2,nt
CCC/C=C/c1ccc(CN2C(C)C(=O)N(Cc3cn(Cc4ccco4)nn3)CCS2(=O)=O)cc1 (centres undefined),18.3,-10.3,20.1,-2.6,nt,13.8,nt
CC1CC(C)CN(c2ncnc3c2cnn3-c2ccc(Cl)cc2)C1 (centres undefined),-14.1,18.4,-2.5,-119.7,-19.6,-289.3,nt
COc1ccc(NC(=O)CSc2nc(N)c(C#N)cc2C#N)cc1,9.0,-2.5,5.1,-7.7,2.2,-15.5,nt
CN(CCOc1ccccc1)C(=O)CCc1c[nH]c2ccccc12,-10.2,-0.9,6.1,-20.2,-6.1,-29.6,nt
CC(c1ccccc1)N1CC(C(=O)Nc2ccc(F)cc2)CC1=O (centres undefined),5.4,19.3,4.2,3.0,-8.7,6.8,nt
O=C(O)c1ccc(S(=O)(=O)N2CCc3ccccc3C2)cc1,-3.3,5.6,16.9,18.5,16.1,-4.6,nt
COc1ccccc1-c1nc2ccccc2c(=O)n1NC(=O)c1cccs1,-14.2,1.3,13.1,20.4,-1.8,15.3,nt
CC1(C)Cc2c(cnn2-c2ccccc2)C(NC(=O)CCN2CCCCO2)C1 (centres undefined),6.4,15.7,2.3,-56.5,0.4,-37.4,nt
CCC/C=C/c1ccc(CN2C(C(C)C)C(=O)N(Cc3cn(Cc4ccco4)nn3)CCS2(=O)=O)cc1 (centres undefined),2.5,8.3,52.4*,-34.7,nt,20.9,45.3*
C[C@@H](NC(=O)c1ncn2c1c(=O)[nH]c1cccnc12)c1ccccc1,1.6,9.9,-30.2,11.4,nt,2.2,nt
COc1ccc(OC)c(NC(=O)CSc2nc(N3CCOCC3)nc(N3CCOCC3)n2)c1,0.8,-18.8,8.0,5.6,-8.1,8.1,nt
CCSc1nsc(NC(=O)Nc2cccc(OC)c2)n1,-17.2,-7.4,69.6*,-187.3,-51.3,-79.3,53.0*
CCCn1c(N)c(C(=O)CSc2nc3ccccc3c(=O)n2Cc2ccccc2)c(=O)[nH]c1=O,29.8,-1.3,-6.8,21.8,3.3,30.2,nt
SMILES,Shn3 inh set2,KKLEB tox,CF NFkB inh,HIF-2a inh,MITF TRPM1 inh,Peg3 prom inh,CF NFkB conf
O=C(Nc1ccc2ccccc2c1)c1ccccc1O,-13.2,-17.6,51.6*,-48.9,-5.1,-74.4,78.7*
Cc1c(C(=O)NCc2ccccc2C(F)(F)F)sc(=O)n1Cc1ccc2c(c1)OCO2,9.2,-7.3,-7.2,-3.3,nt,3.4,nt
COc1cc2nc(SCc3ccc(C(F)(F)F)cc3)n(Cc3cccs3)c(=N)c2cc1OC,6.1,1.0,0.4,11.8,-1.9,24.9,nt
CCn1c(C)c(C)c2cc(C(=O)NCCCN3CCCCC3C)ccc21 (centres undefined),-1.2,9.4,-0.6,2.6,-24.7,-16.0,nt
CC(=O)NC12CC3CC(C1)CC(C(=O)N1CCN(S(=O)(=O)c4cccc(C(F)(F)F)c4)CC1)(C3)C2,-5.1,12.5,-20.8,4.5,-0.6,12.3,nt
O=C(Nc1sc2c(c1C(=O)O)CCCC2)c1ccccc1Cl,-9.2,-4.6,9.1,-52.2,2.1,-4.0,nt
CS(=O)(=O)c1ccc2nc(NC(=O)Nc3cccc(Cl)c3)sc2c1,-2.8,-32.4,63.5*,-133.6,-37.2,-60.2,66.0*
CC(C)C[C@H]1CNC(=S)N1C[C@H]1CCCN1C[C@H](Cc1ccc(O)cc1)N1C[C@H](CC(C)C)N(CCc2ccccc2)C1=S,6.4,-15.7,55.7*,-18.4,nt,7.7,22.3
O=C(O)/C=C/c1ccc2c(-c3ccccc3)onc2c1,-33.7,-15.6,59.0*,3.8,-0.9,29.4,73.9*
NC(=O)c1cccc2ccccc12,nt,-2.6,-7.2,14.6,-5.7,19.7,nt
COc1ccc(N2CCN(C(=O)CCS(=O)(=O)c3ccc4c(c3)NC(=O)CO4)CC2)cc1,-4.2,12.4,-16.2,10.3,3.4,19.0,nt
COc1ccccc1Cc1c(-c2ccc(C)cc2)nc2c(C)cc(Br)cn12,10.6,-25.3,28.3,-17.7,nt,28.9,nt
Cc1cc(N2C(=O)C(O)=C(C(=O)c3ccc(C)o3)C2c2cccc(Oc3ccccc3)c2)no1 (centres undefined),-3.3,5.7,51.1*,3.6,-2.2,15.4,64.4*
CC(C)(C)c1cc(/C=C2\NC(=O)NC2=O)cc(C(C)(C)C)c1O,6.5,-10.4,21.1,26.9,20.9,27.4,nt
CC(C)(C)NC(=O)C[C@H]1C[C@H](C(=O)N2CCCCC2)[C@@]2(CCc3ccccc3)c3[nH]c4cc(-c5ccco5)ccc4c3CCN2C1=O,11.5,6.9,13.2,0.7,-3.3,16.0,nt
N=C1N(c2ccccc2)C(=S)C(=Nc2ccccc2)N1c1ccccc1,-41.6,-2.1,67.2*,-296.6,46.8,74.3*,81.2*
